{
  "source": "paper PMC7819943",
  "about": "“Rice protein-binding microarrays: a tool to detect cis-acting elements near promoter regions in rice”",
  "note": "In all, about 68,000 sequences were measured (“fluorescence intensity (a.u.)”: median about 9,100, highest 2% from about 16,000 on). The list comes from a sample in which the highest values are over-represented; it also holds similar and randomly drawn sequences.",
  "data": [
    {"biological_target": "OsWRKY34 (Oryza sativa, UniProt Q0JBA9 1-250)", "sequence (Q0JBA9 entry or part of it)": "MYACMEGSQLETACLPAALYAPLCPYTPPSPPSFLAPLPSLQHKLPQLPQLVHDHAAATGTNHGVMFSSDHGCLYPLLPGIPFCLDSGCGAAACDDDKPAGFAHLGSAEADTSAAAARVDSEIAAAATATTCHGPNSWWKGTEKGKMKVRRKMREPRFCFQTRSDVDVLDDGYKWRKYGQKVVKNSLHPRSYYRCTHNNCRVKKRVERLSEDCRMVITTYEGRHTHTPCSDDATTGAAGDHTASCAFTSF", "assay": "protein-binding microarray (RPBM); PBS, 2% BSA, 51.3 ng/ul salmon testes DNA, 50 uM zinc acetate, 200 nM TF, 25 C, 1 h; high values mean tight binding", "conditions": "protein: recombinant; tags: N-terminal polyhistidine and DsRed monomer fusion (pET32a); label: CyDye5-dUTP incorporated in the synthesized complementary strand; 3' TTTTT single-stranded linker to array surface; dsDNA, one strand shown", "outline": "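For the binding signal, per-feature fluorescence intensity was read in arbitrary units on an Axon 4000B scanner. Before scanning, a 2% BSA-blocked custom Agilent array made double-stranded with Cy5-dUTP was washed after 1 h at 25 °C with 200 nM protein and 50 µM zinc acetate. The proteins were Ni–NTA-purified transcription factors with N-terminal polyhistidine and DsRed fusions, expressed in E. coli BL21-CodonPlus.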", "values": [
      {"sequence": "TTGGGGTTCGTGGGGTCGAGAGGAAGGTGCGTGATCATACCGGAGTCACCTAGTGCAG", "binding signal": "11500 fluorescence intensity (a.u.)"},
      {"sequence": "GTTGGGGTTCGTCGTCTTGGTCTTGGGTCTTCTTCGTCCCCGGAGTCACCTAGTGCAG", "binding signal": "11600 fluorescence intensity (a.u.)"},
      {"sequence": "AGTAGGAGGGTGGGTATTTGCAACAAAATGACTTATGAGGCGGAGTCACCTAGTGCAG", "binding signal": "12800 fluorescence intensity (a.u.)"},
      {"sequence": "CGTTTTTTTTTTCATTCCATGTTTGCATTAGCTTCATTTCCGGAGTCACCTAGTGCAG", "binding signal": "13400 fluorescence intensity (a.u.)"},
      {"sequence": "CATCTGTCTCTGGATCTCTGCATATCTCCTCTTCTGTGATCGGAGTCACCTAGTGCAG", "binding signal": "17200 fluorescence intensity (a.u.)"},
      {"sequence": "GAGGTCCCGTCGCTCCGGCGAGCTCCCGCCATCCGCCTCGCGGAGTCACCTAGTGCAG", "binding signal": "8630 fluorescence intensity (a.u.)"},
      {"sequence": "ATCTTTCTTATGCTGGCCATGATCTATGTTGCTGTTTTTGCGGAGTCACCTAGTGCAG", "binding signal": "17700 fluorescence intensity (a.u.)"},
      {"sequence": "GGGATTTGGTGGCTGCTCGCCTCTCGCGTTTCTTTTGCTGCGGAGTCACCTAGTGCAG", "binding signal": "10200 fluorescence intensity (a.u.)"},
      {"sequence": "TACTGTATAGTTGTTACAACTTCCTTTTTAATTATTCAATCGGAGTCACCTAGTGCAG", "binding signal": "8060 fluorescence intensity (a.u.)"},
      {"sequence": "AGGACGATGGGCGCGATGGGATTTGTTCTTGACTGTTTTACGGAGTCACCTAGTGCAG", "binding signal": "12000 fluorescence intensity (a.u.)"},
      {"sequence": "CCCTCTTCTCCTTTGCTTGGTCTCGTTTCGTCGCTGTCGTCGGAGTCACCTAGTGCAG", "binding signal": "8260 fluorescence intensity (a.u.)"},
      {"sequence": "ACTCGCGATATGCTTGTAACTTGGTTTGGTATTCCATTCTCGGAGTCACCTAGTGCAG", "binding signal": "9670 fluorescence intensity (a.u.)"},
      {"sequence": "GGTGGTTTGAATTTGGTGTGGCGTTTTTCTTGGGCAGGGGCGGAGTCACCTAGTGCAG", "binding signal": "21500 fluorescence intensity (a.u.)"},
      {"sequence": "ACTATTTGGATATCCCATTCCAACGCCATTGCCCTCTGTTCGGAGTCACCTAGTGCAG", "binding signal": "8280 fluorescence intensity (a.u.)"},
      {"sequence": "TGAGACAAAGCACATTCTACCCAAGGCCAGTTGCACCAACCGGAGTCACCTAGTGCAG", "binding signal": "8080 fluorescence intensity (a.u.)"},
      {"sequence": "TTTGTTGGTGTTATGTTGACTTTTTTTTGGGAACATTACTCGGAGTCACCTAGTGCAG", "binding signal": "17400 fluorescence intensity (a.u.)"},
      {"sequence": "CTGAGTGGCTGGGTGGGGTAGTGAAAAAAATCATCGCGCGCGGAGTCACCTAGTGCAG", "binding signal": "18200 fluorescence intensity (a.u.)"},
      {"sequence": "CTTTCATATATGTGTGTGCTATGATTTGTTTTCTTCCTCACGGAGTCACCTAGTGCAG", "binding signal": "11900 fluorescence intensity (a.u.)"},
      {"sequence": "AGTTTCAGAACTCACCTCTTTATTAATACATTTAGTTGTTCGGAGTCACCTAGTGCAG", "binding signal": "8850 fluorescence intensity (a.u.)"},
      {"sequence": "CTCGAACCACTGACCATCCCGTCCACACTGCACCGCGCTACGGAGTCACCTAGTGCAG", "binding signal": "8260 fluorescence intensity (a.u.)"},
      {"sequence": "AGATTGCTTTTCTTACAAGGACGACGCTAACAATAACATCCGGAGTCACCTAGTGCAG", "binding signal": "9110 fluorescence intensity (a.u.)"},
      {"sequence": "GGCTGCTATATTGACCTTGCTCTTATTCCTTCATTCAATTCGGAGTCACCTAGTGCAG", "binding signal": "10500 fluorescence intensity (a.u.)"},
      {"sequence": "CGCTCGGCGGTGAGGTGGAGGTGGAGGTGGGTGGGAGATGCGGAGTCACCTAGTGCAG", "binding signal": "12900 fluorescence intensity (a.u.)"},
      {"sequence": "CTCCTCAGCTAGTTGCTTGTCCCACACCACATCTTTCTTTCGGAGTCACCTAGTGCAG", "binding signal": "12900 fluorescence intensity (a.u.)"},
      {"sequence": "AGATGACTCCGTTGACTTTTAAACACATGTTTGATAATTCCGGAGTCACCTAGTGCAG", "binding signal": "16200 fluorescence intensity (a.u.)"},
      {"sequence": "ACACACACTTTACAGGTTTACAGCCCAACTTATCCGTGCACGGAGTCACCTAGTGCAG", "binding signal": "9890 fluorescence intensity (a.u.)"},
      {"sequence": "AGCGGTTTCTTGGTTGGGGTTTAGTGTCTGCATTGGATATCGGAGTCACCTAGTGCAG", "binding signal": "18200 fluorescence intensity (a.u.)"},
      {"sequence": "TGGGAAGTACATATGTAATGTTGTTTATTTATTTTTGTTTCGGAGTCACCTAGTGCAG", "binding signal": "9860 fluorescence intensity (a.u.)"},
      {"sequence": "ATCTCCCATGTGTGCATGCATCTTTTTTTGTTGTTTGCTGCGGAGTCACCTAGTGCAG", "binding signal": "11200 fluorescence intensity (a.u.)"},
      {"sequence": "GTCTCTTCTCTTCTCTCGTGCAAGGCCGGCAGTGTACCGTCGGAGTCACCTAGTGCAG", "binding signal": "9270 fluorescence intensity (a.u.)"},
      {"sequence": "GAGCATTGGGTTGGGCCTTCCTTTCTTGTATTCGGCTTCTCGGAGTCACCTAGTGCAG", "binding signal": "16500 fluorescence intensity (a.u.)"},
      {"sequence": "GGCCTCACTATCGTCGACTCCTCCACTCCGGGGACTGCCGCGGAGTCACCTAGTGCAG", "binding signal": "10000 fluorescence intensity (a.u.)"},
      {"sequence": "TCCGGTTGTTTGCCGTGGCACTTCCTTTCTCCCTATTGGCCGGAGTCACCTAGTGCAG", "binding signal": "8260 fluorescence intensity (a.u.)"},
      {"sequence": "CGCAACCCCAAGCACTGGTGTTCTACATTCAATCAATCATCGGAGTCACCTAGTGCAG", "binding signal": "38500 fluorescence intensity (a.u.)"},
      {"sequence": "CTTTCCTGTACTATTTTACTGTCCGATTTACAACATGTGACGGAGTCACCTAGTGCAG", "binding signal": "12900 fluorescence intensity (a.u.)"},
      {"sequence": "GGGTGGGGTGGGCCTGGGCTGATGCATGTTTGGCGCTTAGCGGAGTCACCTAGTGCAG", "binding signal": "21200 fluorescence intensity (a.u.)"},
      {"sequence": "CACTATTCCTTTCCGGATTGCTTCTGCGTTCTACTTGATGCGGAGTCACCTAGTGCAG", "binding signal": "11000 fluorescence intensity (a.u.)"},
      {"sequence": "TTTGTGGGTGATGGTGGGTGGGAGTGGGATAGGGCGGCCCCGGAGTCACCTAGTGCAG", "binding signal": "17000 fluorescence intensity (a.u.)"},
      {"sequence": "CTCTCTCTGCCATATCCTGTGCTTTTCTTGTATTCCATCCCGGAGTCACCTAGTGCAG", "binding signal": "11400 fluorescence intensity (a.u.)"},
      {"sequence": "TCGGTTGGTTGGGAATTTCCATGACTATTTTCACCTATAACGGAGTCACCTAGTGCAG", "binding signal": "8650 fluorescence intensity (a.u.)"},
      {"sequence": "TACAAGCCCGTTGCCATCTCTACTCCGGCCTCCTAGTCCTCGGAGTCACCTAGTGCAG", "binding signal": "9760 fluorescence intensity (a.u.)"},
      {"sequence": "TGCTGCTGCTGTTGTTCGTGTATTGCTCCATCTGTGCACGCGGAGTCACCTAGTGCAG", "binding signal": "9920 fluorescence intensity (a.u.)"}
    ]}
  ]
}
